Measured values taken from PubChem BioAssay (NCATS).
Results filed as inconclusive are left out. Where a call stands in place of a potency, no number is given. Calls of active or inactive are those of the source. The call rests on the fitted dose curve; in most records, active means well fitted curve in the direction sought with a large enough effect; inconclusive means small, poorly fitted or top-dose-only effect, or another doubt; inactive means no such curve, though single readings can be large; an effect the other way counts as inactive or inconclusive.

Key:
[1] = target: Glucagon-like peptide 1 receptor (Homo sapiens) (UniProt P43220); experiment: qHTS of GLP-1 Receptor Agonists: LOPAC Validation (AID 624148); conditions: GLP-1R agonist cell assay; series mostly up to 46.1 µM;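 further: higher luminescence signal means agonism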
Sequence of Glucagon-like peptide 1 receptor (Homo sapiens) (P43220 whole entry, looked up): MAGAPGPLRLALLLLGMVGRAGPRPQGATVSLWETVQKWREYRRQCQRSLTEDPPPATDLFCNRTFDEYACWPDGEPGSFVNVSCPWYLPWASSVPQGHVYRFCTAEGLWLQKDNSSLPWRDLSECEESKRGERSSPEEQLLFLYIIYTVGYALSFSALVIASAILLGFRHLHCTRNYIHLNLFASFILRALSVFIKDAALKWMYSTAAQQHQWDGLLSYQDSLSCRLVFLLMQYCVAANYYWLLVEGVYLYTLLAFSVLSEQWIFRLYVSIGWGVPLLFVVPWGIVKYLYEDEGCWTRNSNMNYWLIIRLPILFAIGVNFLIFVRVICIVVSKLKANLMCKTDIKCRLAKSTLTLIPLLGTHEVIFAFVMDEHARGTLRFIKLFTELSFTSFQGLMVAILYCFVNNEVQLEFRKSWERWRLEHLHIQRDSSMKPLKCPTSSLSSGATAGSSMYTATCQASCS
Summary of the method: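 HEK293 cells stably co-expressing GLP-1R and a cAMP-responsive luciferase reporter, plated 12 hours before compound, then incubated 4-6 hr at 37 deg C. Luminescence read 12 min after detection reagent.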

[2] = qHTS of Nrf2 Activators: LOPAC Validation (AID 624149); conditions: Nrf2/ARE reporter cell assay; series mostly up to 46.1 µM
Summary of the method: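 Luciferase signal from ARE activation, read with Steady-Glo after 30 min at room temperature. Compounds were pin-transferred onto AREc32_Fluc cells (1000/well, OPTI-MEM/5% FBS, seeded overnight) and left 24 hr at 37 deg C.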

[3] = HTS Assay for Allosteric Antagonists of the Human D2 Dopamine Receptor: Hit Validation in HTRF (AID 624455); conditions: Cells stably expressing D1 dopamine receptor, inhibition mode; series mostly up to 46.1 µM;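 further: stable D1 dopamine receptor cell line scored for blocking the D1 response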
Summary of the method: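 Inhibition of the D1-mediated response was measured by HTRF. Cells used were a line stably expressing the D1 dopamine receptor.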

Q: With `CN(C)CC[C@@H](c1ccc(Br)cc1)c1ccccn1` as the compound, how does the outcome [1] read?
A: inactive

Q: What about the outcome [2] of the same compound?
A: inactive

Q: And the Potency [3]?
A: inactive

Q: With `CC(N=C(NC#N)Nc1ccncc1)C(C)(C)C` (stereo not given) as the compound, how does the outcome [1] read?
A: inactive

Q: What about the outcome [2] of the same compound?
A: inactive

Q: What about the Potency [3] of the same compound?
A: inactive

Q: Which results are given for `CC(C)(C)c1ccc(C(=O)CCCN2CCC(OC(c3ccccc3)c3ccccc3)CC2)cc1`?
A: outcome [1]: inactive; outcome [2]: inactive; Potency [3]: inactive

Q: For `O=C(O)CN(CCOCCOCCN(CC(=O)O)CC(=O)O)CC(=O)O`, which outcome [1] is on record?
A: inactive

Q: And the outcome [2]?
A: inactive

Q: What about the Potency [3] of the same compound?
A: inactive

Q: For `NC(N)=NC(=O)Cc1c(Cl)cccc1Cl`, which outcome [1] is on record?
A: inactive

Q: What about the outcome [2] of the same compound?
A: inactive

Q: What about the Potency [3] of the same compound?
A: inactive

Q: With `CSc1ccc(C(=O)c2[nH]c(=O)[nH]c2C)cc1` as the compound, how does the outcome [1] read?
A: inactive

Q: And the outcome [2]?
A: inactive

Q: What about the Potency [3] of the same compound?
A: inactive

Q: What does the source list for `CCCCNc1ccc(C(=O)OCCN(C)C)cc1`?
A: outcome [1]: inactive; outcome [2]: inactive; Potency [3]: inactive

Q: Which outcome [1] does the source give for `C#CCN(C)CCCOc1ccc(Cl)cc1Cl` here?
A: inactive

Q: What about the outcome [2] of the same compound?
A: inactive

Q: What about the Potency [3] of the same compound?
A: inactive

Q: With `CNCCC(Oc1ccccc1OC)c1ccccc1` (stereo not given) as the compound, how does the outcome [1] read?
A: inactive

Q: What about the outcome [2] of the same compound?
A: inactive

Q: And the Potency [3]?
A: inactive

Q: Which results are given for `CN1C[C@H](C(=O)N[C@]2(C)O[C@@]3(O)[C@@H]4CCCN4C(=O)[C@H](Cc4ccccc4)N3C2=O)C[C@@H]2c3cccc4[nH]cc(c34)C[C@H]21`?
A: outcome [1]: inactive; outcome [2]: inactive

Q: What does the source list for `CC(=O)OCC1=C(C(=O)O)N2C(=O)[C@@H](NC(=O)Cc3cccs3)[C@H]2SC1`?
A: outcome [1]: inactive; outcome [2]: inactive; Potency [3]: inactive

Q: For `COc1cc(C(=O)OCCCN2CCCN(CCCOC(=O)c3cc(OC)c(OC)c(OC)c3)CC2)cc(OC)c1OC`, which outcome [1] is on record?
A: inactive

Q: What about the outcome [2] of the same compound?
A: inactive

Q: What about the Potency [3] of the same compound?
A: inactive

Q: With `COC(=O)[C@@H](N)Cc1ccc(O)c(O)c1` as the compound, how does the outcome [1] read?
A: inactive

Q: And the outcome [2]?
A: inactive

Q: Which outcome [1] does the source give for `CCCCCCCC/C=C\CCCCCCCC(=O)NCc1ccc(O)c(OC)c1` here?
A: inactive

Q: What about the outcome [2] of the same compound?
A: inactive

Q: What about the Potency [3] of the same compound?
A: inactive
